# A1 inh – caspase 3/7 activation in MEF A1-2A-BIM cells, primary screen, A1 inhibitor project, cell-based, luminescence, HTS; Caspase-Glo 3/7 luminescence, 3 h; percent of clofoctol response, vehicle zero; caspase activation, % (no concentration beside the values); actives 0.066% (n = 330,000); AID 2462, 2010;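 active means over half of replicate activation scores above 10%, or exactly half above 10 with the replicate mean above 10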
# CHT inh – inhibitors of human choline transporter CHT | actives 0.86% (n = 310,000) | CHT-expressing cells, membrane potential dye, choline response; hits give low values | AID 488975, 2010 | High affinity choline transporter 1 (Homo sapiens), Q9GZV3 | B-score at 10 µM;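 active means B-score over 3 SD under the library average, and starting fluorescence ratio not unusually high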;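 further: choline stimulus applied at its EC90 after an EC20 pre-addition; B-score computed on integrated fluorescence ratio after choline addition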
# Target sequence (Q9GZV3 whole entry, looked up): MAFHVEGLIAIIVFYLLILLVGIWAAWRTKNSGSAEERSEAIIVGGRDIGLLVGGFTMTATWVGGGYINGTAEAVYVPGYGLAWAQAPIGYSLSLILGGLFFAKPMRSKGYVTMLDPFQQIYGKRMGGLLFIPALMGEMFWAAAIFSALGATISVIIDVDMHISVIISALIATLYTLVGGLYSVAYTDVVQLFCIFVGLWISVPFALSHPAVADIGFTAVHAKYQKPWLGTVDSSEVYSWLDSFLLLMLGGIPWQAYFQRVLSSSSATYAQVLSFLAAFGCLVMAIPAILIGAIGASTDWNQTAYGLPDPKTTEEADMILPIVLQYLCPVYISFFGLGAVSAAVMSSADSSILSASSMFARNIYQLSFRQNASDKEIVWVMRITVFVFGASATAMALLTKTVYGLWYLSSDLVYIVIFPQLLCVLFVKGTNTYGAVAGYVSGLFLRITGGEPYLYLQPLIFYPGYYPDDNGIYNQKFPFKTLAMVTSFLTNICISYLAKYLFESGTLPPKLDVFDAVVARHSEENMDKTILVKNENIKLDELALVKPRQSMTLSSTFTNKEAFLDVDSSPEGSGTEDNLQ
# NALP1 inh – NALP1 inflammasome inhibitors in reconstituted yeast, colorimetric, S. cerevisiae, triplicate retest | AID 2071, 2009 | actives 0.61% (n = 280,000) | inhibition, % at 10 µM | S. cerevisiae NALP1/ASC/caspase-1 growth, X-gal OD620, 72 h; in the data active means inhibition mostly above about 24%, no sharp cut-off; inactive means mostly below about 32%
# SUMO Mot1 rescue – yeast Mot1-301 growth rescue at high temperature, primary screen, SUMOylation pathway inhibitor project, S. cerevisiae, ATP luminescence, 38.5C | S. cerevisiae Mot1-301 growth rescue; percent above DMSO median, 100 means doubled | growth rescue, % at 18.8 µM | actives 1% (n = 320,000) | AID 2716, 2010;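 active means every valid replicate shows activation above 250% relative to neutral control wells; inactive means the rest, any valid replicate at or below 250%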;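 further: OY570 slx delta 5 strain wells were the positive control but not used for scaling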
# CHT PAM – CHT positive allosteric modulators, primary screen, cell-based, membrane potential dye, choline EC20; B-score at 10 µM; CHT-expressing cells; hits give high values; LV-AA mutant CHT in HEK293 cells; High affinity choline transporter 1 (Homo sapiens), Q9GZV3; AID 488977, 2010; actives 0.49% (n = 310,000);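 active means initial fluorescence not abnormally high and integrated response B-score, plate-corrected, over 3 SD above library mean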
# NLRP3 yeast inh – NALP3 inflammasome inhibitors in reconstituted yeast, primary screen, luminescence, uHTS. Yeast reconstituted NLRP3/ASC/caspase-1, beta-gal luminescence, 24 h. inhibition, % at 10 µM. actives 0.39% (n = 330,000). AID 2825, 2010;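 active means inhibition of 50% or more; inactive means inhibition below 50%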;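 further: plate controls were induced DMSO wells for no effect and uninduced yeast grown without galactose for full effect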
# CHT activ conf – CHT activators, confirmation, cell-based, membrane potential dye, duplicate; shares compounds with CHT PAM; CHT-expressing cells, membrane potential dye fluorescence (FDSS); % of choline EC20–EC90 response window; HEK293 expressing CHT LV-AA mutant; choline added at its EC20; activation, % at 10 µM; actives 91% (n = 2,500);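 active means primary screen active, with duplicate mean activation above negative control mean plus 3 SD, cut at about 11% in these data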
# HEK293 MP dye – membrane potential response in parental HEK293 cells, counter-screen for CHT activator project, cell-based, membrane potential dye; shares compounds with CHT PAM; membrane potential dye fluorescence (FDSS); measured after EC20 choline addition; ratio readout change at 10 µM, hits read low; actives 62% (n = 2,500); AID 623908, 2012;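 active means duplicate-averaged ratio beyond 3 SD from buffer wells, up or down, though filed actives are nearly all decreases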
# An asterisk follows results filed as active; i = inactive; ? = inconclusive; / = no result shown. Compounds with a hit are over-represented: about 3% of the library has one in this group of screens.
SMILES,A1 inh,CHT inh,NALP1 inh,SUMO Mot1 rescue,CHT PAM,NLRP3 yeast inh,CHT activ conf,HEK293 MP dye
CCCCN(C)C(=O)CCC(=O)Nc1ccc2nc(N3CCOCC3)cc(C)c2c1,1,i,-1,-2,7.7*,4,48*,-34*
Cc1ccc(C(=O)c2c3ccc([N+](=O)[O-])cc3[n+]([O-])n2CCCN)cc1,0,i,/,-3,6.5*,38,34*,-40*
COc1ccc(NC(=O)c2cc([N+](=O)[O-])ccc2N2CCN(C)CC2)cc1,0,i,8,151,8.4*,-1,52*,-64*
C=CCn1c(SCc2c(C)noc2C)nc2ccccc2c1=O,0,i,-1,14,6.6*,-2,27*,i
NC1CCN(c2c(F)cc3c(=O)c(C(=O)O)cn(C4CC4)c3c2Cl)C1 (configuration not stated),1,i,10,14,i,7,18*,-48*
CC(C)=CCc1cc(-c2oc3cc(O)cc(O)c3c(=O)c2O)ccc1O,-1,i,/,-8,i,29,/,/
C=C1N(c2ccc(Cl)cc2)C(=O)OC1(C)C,2,i,20,66,i,30,/,/
COc1ccc(CCNC(=O)C2CCN(Cc3nc(-c4cccc(Cl)c4)oc3C)CC2)cc1OC,0,i,22,3,i,8,30*,-36*
COc1ccc(-c2nc3n(c2C)CCC3)cc1,1,i,12,-3,6.4*,9,57*,-63*
C=CC[C@@H](CC(=O)N[C@@H](CO)Cc1ccccc1)C(=O)N[C@H](C)COC(=O)[C@@H](CC=C)Cc1ccc(F)cc1,1,/,/,-7,/,8,/,/
O/N=C/c1ccc2cccc(OCc3ccccc3)c2n1,0,i,6,13,i,26,/,/
CCOCCCn1c(=NC(C)=O)c(C(=O)OCC)cc2c(=O)n3ccccc3nc21,0,i,52,-24,i,8,17*,-42*
COc1ccc(S(=O)(=O)N2CCN(C(=O)N3CCOCC3)C2C)cc1 (configuration not stated),1,i,-7,3,i,3,/,/
O=C(COc1ccccc1)NCC(c1ccco1)N1CCN(c2ccc(F)cc2)CC1 (configuration not stated),1,i,/,1,i,-67,13*,i
Cc1cc2ccccc2n1CCNC(=O)C1CCCC1,0,i,3,-22,i,5,2,i
CCOC(=O)c1ncccc1NC(=O)CC(=O)Nc1cccnc1C(=O)OCC,0,i,/,-8,i,5,32*,-36*
COc1ccc(C2CC(c3c(O)cc(C)oc3=O)=NCCS2)c(OC)c1 (configuration not stated),3,i,8,-9,7.6*,13,51*,i
COc1ccc(/C=C/CN2CCCC(CO)(Cc3cccc(Cl)c3)C2)cc1 (configuration not stated),1,i,31,4,i,3,/,/
O=C(NCc1ccc2c(c1)OCO2)C1CCCN1C(=O)Nc1ccc(Cl)cc1 (configuration not stated),0,i,18,-22,i,3,/,/
COc1ccc(-n2cc(CNCCCN3CCCC3=O)c(-c3ccccc3Cl)n2)cc1,1,i,15,-21,6.3*,7,19*,i
CN1CCN(Cc2cccc3ncccc23)CC1CCO (configuration not stated),0,i,5,-4,i,21,/,/
CCOc1ccc(N(C)S(=O)(=O)c2ccc3[nH]cc(C(=O)NCC4CCCO4)c(=O)c3c2)cc1 (configuration not stated),-3,i,7,73,i,6,/,/
CCCCn1c(N)c(N(CCOC)C(=O)c2ccc(COc3ccccc3)o2)c(=O)[nH]c1=O,0,i,/,-20,6.7*,14,16*,i
C=CCn1c(SCc2c(C)noc2C)nc2cc(C(=O)O)ccc2c1=O,0,i,/,-5,i,8,/,/
COc1ccc(C)cc1Nc1n[n+](-c2ccccc2)c(-c2c(Cl)cccc2Cl)s1,1,i,16,-16,i,9,/,/
SMILES,A1 inh,CHT inh,NALP1 inh,SUMO Mot1 rescue,CHT PAM,NLRP3 yeast inh,CHT activ conf,HEK293 MP dye
COc1ccc(Cn2cc(F)c(=O)n(C)c2=O)cc1[N+](=O)[O-],?,i,/,31,i,14,/,/
C[C@H](NC(=O)C(c1ccccc1)c1ccccc1)c1ccccc1,0,i,25,-6,7.9*,-6,6,i
COc1ccccc1NS(=O)(=O)c1cccc(NC(=O)CCNC(=O)c2ccccc2OC)c1,0,/,/,-10,/,6,/,/
O=C(CCCCCNC(=O)N1CCn2c1nc1ccccc12)NCc1ccccc1,0,i,18,4,i,4,/,/
CCc1ccc(-c2nc(CN3CCCC(C(=O)NCCc4ccc(OC)c(OC)c4)C3)c(C)o2)cc1 (configuration not stated),0,i,12,-7,i,0,/,/
N#Cc1nc(-c2cccs2)oc1N1CCN(Cc2ccccc2)CC1,0,i,12,6,i,29,/,/
CCN(CC)c1nc(N2CCN(C)CC2)nc2ccccc12,1,i,29,-4,i,12,60*,-58*
Cc1cc(-c2nnc(SCC(=O)Nc3ccc(Br)cc3F)n2N)n[nH]1,1,i,10,5,i,18,/,/
COc1ccc(-n2c(=S)[nH]c3cc(C(=O)N4CCN(c5ccccc5)CC4)ccc3c2=O)c(OC)c1,-2,i,-5,-16,i,6,/,/
CCOC(=O)c1c(NC(=O)COc2cccc3c2CCN(C)C3=O)sc2c1CCC2,-1,i,15,-1,i,10,25*,i
c1cc(-c2sc(-c3ccncc3)c(-c3ccncc3)c2-c2ccncc2)ccn1,0,i,/,55,i,5,59*,-47*
COc1ccc(N2CCN(C(=O)c3ccc(CNS(=O)(=O)c4cc(C)ccc4C)cc3)CC2)cc1,0,i,9,2,i,19,/,/

# Screening results from PubChem BioAssay.
